Screening data deposited in PubChem BioAssay by National Center for Advancing Translational Sciences (NCATS).
The sample as a whole holds a higher share of hits than the screen did.
Methyltransferases = Primary Screen for Target Class Profiling of Small Molecule Inhibitors of Methyltransferases | purified enzyme, MTase-Glo SAH luminescence; stronger effect = lower value | AID 1745853, 2022 | calls only at 40 µM | 25,000 tested, 3.9% active; call rule not given here
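Each enzyme was assayed with SAM and its substrate. SAH formation detected by MTase-Glo luminescence; single-point 40 uM screen[…].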
Calls only; ! = not confirmed by another sample.

`COc1cc(N2CCC(N(C)C)CC2)ccc1Nc1ncc(Cl)c(Nc2ccccc2P(C)(C)=O)n1` gave Methyltransferases active.
COc1cc2c(NC3CCN(CC4CCCCC4)CC3)nc(N3CCCN(C(C)C)CC3)nc2cc1OCCCN1CCCCC1 was read as Methyltransferases active!.
Screening CC(C)Cn1c(=O)c2ccccc2n2c(CCC(=O)NCCCOC(C)C)nnc12 returned Methyltransferases inactive.
Screening Cn1c(=O)n(C)c2cc(S(=O)(=O)N(Cc3ccco3)C(=O)c3ccncc3)ccc21 returned Methyltransferases inactive.
COc1ccc(CC(NC(C)=O)C(=O)O)cc1 (configuration not stated) was read as Methyltransferases active.
For CCOC(=O)c1cc2n(n1)CC(C)(C(=O)NCc1ccc(C)cc1)N(c1cc(C)cc(C)c1)C2=O (configuration not stated) the results were Methyltransferases inactive.
Screening CC(C)CCn1c(=O)c2ccc(C(=O)NC(C)C)cc2n2c(=O)n(CC(=O)Nc3ccc(F)cc3)nc12 returned Methyltransferases inactive.
For CC1(C(=O)NC2CCCCCCC2)Cn2c(cc3ccccc32)C(=O)N1CCN1CCOCC1 (configuration not stated) the results were Methyltransferases inactive.
For CC(C)CNC(=O)c1ccc2c(=O)n(C(C)C)c3nn(CC(=O)Nc4ccccc4)c(=O)n3c2c1 the results were Methyltransferases inactive.
Screening Cc1ccc2c(c1)c(-n1cccc1)c1n2CC(C)(C(=O)NC2CCCC2)N(Cc2ccccn2)C1=O (configuration not stated) returned Methyltransferases inactive.
Screening COCCCN1C(=O)c2cc(-c3ccc(OC)cc3)nn2CC1(C)C(=O)NCc1ccccc1 (configuration not stated) returned Methyltransferases inactive.
CC(C)(O)c1ccccc1CC[C@@H](SCC1(CC(=O)O)CC1)c1cccc(/C=C/c2ccc3ccc(Cl)cc3n2)c1 was read as Methyltransferases active.
`CC1CCC(NC(=O)C2(C)Cn3c(cc4sccc43)C(=O)N2Cc2ccc(OC(C)C)cc2)CC1` (configuration not stated) gave Methyltransferases inactive.
For CCOC(=O)c1cc2n(n1)CC(C)(C(=O)NCCC(C)C)N(c1ccc(C)c(F)c1)C2=O (configuration not stated) the results were Methyltransferases inactive.
CCCN1C(=O)c2c(C(=O)NCCc3ccc(OC)cc3OC)ncn2CC1(C)C(=O)NC1CCCC1 (configuration not stated) was read as Methyltransferases inactive.
`COc1ccccc1CNC(=O)CCc1nnc2n(Cc3ccccc3Cl)c(=O)c3ccccc3n12` gave Methyltransferases inactive.
`CCc1ccc(NC(=O)CSc2nnc3n(CCC(C)C)c(=O)c4ccccc4n23)cc1` gave Methyltransferases inactive.
`Cc1ccc(-c2n[nH]n3c2nc(=O)c2ccc(C(=O)NCCc4cccs4)cc23)cc1` gave Methyltransferases inactive.
Screening COc1ccccc1CNC(=O)CCc1nnc2n(Cc3ccccc3)c(=O)c3ccccc3n12 returned Methyltransferases inactive.
For CCCn1c(=O)c2ccc(C(=O)NC3CCCCC3)cc2n2c(=O)n(CC(=O)NC(C)(C)C)nc12 the results were Methyltransferases inactive.
`Cn1c(=O)n(C)c2cc(S(=O)(=O)Nc3ccccc3)c(Cl)cc21` gave Methyltransferases inactive.
For O=S(=O)(c1ccc(F)cc1)c1nnn2c1nc(Nc1ccc(F)cc1)c1ccccc12 the results were Methyltransferases inactive.
`CCCNC(=O)CCn1ccc2cc(S(=O)(=O)N3CCCCC3)ccc21` gave Methyltransferases inactive.
`CCN1C(=O)c2c(C(=O)NCCc3ccc(C)cc3)ncn2CC1(C)C(=O)NC1CCCC1` (configuration not stated) gave Methyltransferases inactive.
Screening CC1(C(=O)NC2CCCCCCC2)Cn2c(ccc2-c2ccccc2)C(=O)N1Cc1ccccc1F (configuration not stated) returned Methyltransferases inactive.
For CC1CCC(NC(=O)C2(C)Cc3ccccc3C(=O)N2Cc2cccs2)CC1 (configuration not stated) the results were Methyltransferases inactive.
Screening CC(C)CNC(=O)c1ccc2c(=O)n(CC(C)C)c3nn(Cc4ccc(F)cc4)c(=O)n3c2c1 returned Methyltransferases inactive.
Screening CC1(CO)CC(O)[C@]2(C(=O)O)CCC34CC3(C=CC3[C@]5(C)C(CC[C@]34C)C(C)(CO)[C@@H](O)[C@H](O)[C@@H]5O)C2C1 (some centres not stated) returned Methyltransferases active.
